The record followed here is ChEMBL document CHEMBL2218924, “A broad activity screen in support of a chemogenomic map for kinase signalling research and drug discovery” (Biochem J, 2013).

The target of assay [1] is T1, Serine/threonine-protein kinase 17A (Homo sapiens) (UniProt Q9UEE5).
T1 sequence (whole entry): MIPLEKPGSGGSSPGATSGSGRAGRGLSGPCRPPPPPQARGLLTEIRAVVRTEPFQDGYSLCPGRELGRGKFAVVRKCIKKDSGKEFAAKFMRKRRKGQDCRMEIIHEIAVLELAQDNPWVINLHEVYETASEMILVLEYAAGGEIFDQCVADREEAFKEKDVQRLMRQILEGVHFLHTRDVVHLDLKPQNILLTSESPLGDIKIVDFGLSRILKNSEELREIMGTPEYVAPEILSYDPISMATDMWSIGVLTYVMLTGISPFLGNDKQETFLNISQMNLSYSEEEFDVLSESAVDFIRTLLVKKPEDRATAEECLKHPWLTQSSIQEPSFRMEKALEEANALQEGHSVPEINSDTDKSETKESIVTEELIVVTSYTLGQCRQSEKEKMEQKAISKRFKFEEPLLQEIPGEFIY
Conditions: at 10 µM.

In assay [2] the target is T2, Dual specificity tyrosine-phosphorylation-regulated kinase 2 (Homo sapiens) (UniProt Q92630).
T2 sequence (whole entry): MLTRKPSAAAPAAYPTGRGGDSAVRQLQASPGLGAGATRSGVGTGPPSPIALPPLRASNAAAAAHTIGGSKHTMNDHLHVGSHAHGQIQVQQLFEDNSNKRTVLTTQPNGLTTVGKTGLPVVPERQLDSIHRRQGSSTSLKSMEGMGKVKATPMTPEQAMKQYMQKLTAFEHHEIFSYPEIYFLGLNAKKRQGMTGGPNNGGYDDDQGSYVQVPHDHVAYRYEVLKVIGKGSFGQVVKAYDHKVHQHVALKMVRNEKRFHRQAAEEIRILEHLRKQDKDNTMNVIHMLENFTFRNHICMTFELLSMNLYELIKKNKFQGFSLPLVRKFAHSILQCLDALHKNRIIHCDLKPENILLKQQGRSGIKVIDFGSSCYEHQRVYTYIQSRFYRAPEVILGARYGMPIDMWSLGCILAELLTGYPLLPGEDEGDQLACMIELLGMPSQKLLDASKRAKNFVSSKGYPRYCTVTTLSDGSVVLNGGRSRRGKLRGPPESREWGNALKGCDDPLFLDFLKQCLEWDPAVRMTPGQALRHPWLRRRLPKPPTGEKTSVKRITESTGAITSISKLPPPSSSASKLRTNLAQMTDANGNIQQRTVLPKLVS
As to conditions: at 1 µM.

Assay [3] deals with T2, Dual specificity tyrosine-phosphorylation-regulated kinase 2 (Homo sapiens). As to conditions: at 10 µM.
For assay [4], the target named is Epidermal growth factor receptor (Homo sapiens) (UniProt P00533). As to conditions: at 1 µM.
The target is the same in assay [5]. Conditions: at 10 µM.
The target of assay [6] is T3, Ephrin type-A receptor 1 (Homo sapiens) (UniProt P21709).
T3 sequence (whole entry): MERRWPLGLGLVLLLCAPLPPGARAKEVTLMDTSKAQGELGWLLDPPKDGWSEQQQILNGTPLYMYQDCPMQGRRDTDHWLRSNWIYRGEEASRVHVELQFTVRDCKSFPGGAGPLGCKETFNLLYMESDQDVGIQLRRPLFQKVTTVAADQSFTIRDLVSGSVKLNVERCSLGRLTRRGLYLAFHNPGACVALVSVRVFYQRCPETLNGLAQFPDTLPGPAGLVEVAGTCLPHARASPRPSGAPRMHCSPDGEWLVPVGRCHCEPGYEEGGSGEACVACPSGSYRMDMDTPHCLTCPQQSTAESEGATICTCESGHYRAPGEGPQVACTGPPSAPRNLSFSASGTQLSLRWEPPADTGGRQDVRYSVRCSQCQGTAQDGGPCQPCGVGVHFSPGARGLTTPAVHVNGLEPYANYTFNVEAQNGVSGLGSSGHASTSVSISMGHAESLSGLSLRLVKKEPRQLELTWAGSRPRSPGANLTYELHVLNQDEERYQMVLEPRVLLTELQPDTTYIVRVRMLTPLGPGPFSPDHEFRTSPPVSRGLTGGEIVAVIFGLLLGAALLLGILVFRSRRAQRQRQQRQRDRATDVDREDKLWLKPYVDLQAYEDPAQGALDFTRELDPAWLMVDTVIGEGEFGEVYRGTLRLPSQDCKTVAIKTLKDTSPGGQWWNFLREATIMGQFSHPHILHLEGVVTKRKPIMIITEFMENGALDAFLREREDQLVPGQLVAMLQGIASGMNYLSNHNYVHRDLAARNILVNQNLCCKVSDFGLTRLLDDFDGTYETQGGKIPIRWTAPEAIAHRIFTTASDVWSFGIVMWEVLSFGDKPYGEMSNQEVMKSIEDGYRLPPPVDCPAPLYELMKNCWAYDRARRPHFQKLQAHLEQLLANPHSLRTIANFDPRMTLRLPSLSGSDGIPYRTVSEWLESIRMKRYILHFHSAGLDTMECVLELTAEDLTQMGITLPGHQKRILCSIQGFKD
As to conditions: at 1 µM.

The target of assay [7] is T3, Ephrin type-A receptor 1 (Homo sapiens). As to conditions: at 10 µM.
Assay [8] addresses Ephrin type-A receptor 2 (Homo sapiens) (UniProt P29317). Conditions: at 1 µM.
For assay [9] the target is unchanged. As to conditions: at 10 µM.
The target of assay [10] is T4, Ephrin type-A receptor 3 (Homo sapiens) (UniProt P29320).
T4 sequence (whole entry): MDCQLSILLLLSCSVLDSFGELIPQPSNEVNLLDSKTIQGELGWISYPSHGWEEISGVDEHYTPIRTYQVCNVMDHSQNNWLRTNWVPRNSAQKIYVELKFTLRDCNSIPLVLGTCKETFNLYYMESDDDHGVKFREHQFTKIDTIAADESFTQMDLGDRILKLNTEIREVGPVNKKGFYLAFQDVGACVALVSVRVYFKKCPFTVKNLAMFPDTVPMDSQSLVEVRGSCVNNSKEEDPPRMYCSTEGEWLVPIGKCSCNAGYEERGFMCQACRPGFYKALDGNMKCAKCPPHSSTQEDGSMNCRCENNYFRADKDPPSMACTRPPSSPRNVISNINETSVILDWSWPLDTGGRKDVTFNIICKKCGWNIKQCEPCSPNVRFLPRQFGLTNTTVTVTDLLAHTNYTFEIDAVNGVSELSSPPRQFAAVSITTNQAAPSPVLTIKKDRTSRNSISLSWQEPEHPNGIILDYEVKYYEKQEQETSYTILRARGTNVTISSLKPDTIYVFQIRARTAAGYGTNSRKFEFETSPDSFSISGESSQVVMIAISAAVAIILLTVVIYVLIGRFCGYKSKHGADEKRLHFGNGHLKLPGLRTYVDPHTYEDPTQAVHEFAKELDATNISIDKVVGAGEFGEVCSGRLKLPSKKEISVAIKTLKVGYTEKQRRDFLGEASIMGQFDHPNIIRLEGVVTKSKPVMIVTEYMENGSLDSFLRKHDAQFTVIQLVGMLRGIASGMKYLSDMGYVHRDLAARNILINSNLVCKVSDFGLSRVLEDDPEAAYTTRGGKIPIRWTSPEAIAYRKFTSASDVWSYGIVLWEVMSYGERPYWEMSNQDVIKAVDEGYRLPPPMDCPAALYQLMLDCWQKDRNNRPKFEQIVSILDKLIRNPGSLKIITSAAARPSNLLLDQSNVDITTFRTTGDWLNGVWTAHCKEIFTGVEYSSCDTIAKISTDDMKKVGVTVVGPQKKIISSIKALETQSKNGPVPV
As to conditions: at 1 µM.

Assay [11] deals with T4, Ephrin type-A receptor 3 (Homo sapiens). As to conditions: at 10 µM.
For assay [12], the target named is Ephrin type-A receptor 4 (Homo sapiens) (UniProt P54764). As to conditions: at 1 µM.
Sequence of Ephrin type-A receptor 4 (Homo sapiens) (P54764 whole entry): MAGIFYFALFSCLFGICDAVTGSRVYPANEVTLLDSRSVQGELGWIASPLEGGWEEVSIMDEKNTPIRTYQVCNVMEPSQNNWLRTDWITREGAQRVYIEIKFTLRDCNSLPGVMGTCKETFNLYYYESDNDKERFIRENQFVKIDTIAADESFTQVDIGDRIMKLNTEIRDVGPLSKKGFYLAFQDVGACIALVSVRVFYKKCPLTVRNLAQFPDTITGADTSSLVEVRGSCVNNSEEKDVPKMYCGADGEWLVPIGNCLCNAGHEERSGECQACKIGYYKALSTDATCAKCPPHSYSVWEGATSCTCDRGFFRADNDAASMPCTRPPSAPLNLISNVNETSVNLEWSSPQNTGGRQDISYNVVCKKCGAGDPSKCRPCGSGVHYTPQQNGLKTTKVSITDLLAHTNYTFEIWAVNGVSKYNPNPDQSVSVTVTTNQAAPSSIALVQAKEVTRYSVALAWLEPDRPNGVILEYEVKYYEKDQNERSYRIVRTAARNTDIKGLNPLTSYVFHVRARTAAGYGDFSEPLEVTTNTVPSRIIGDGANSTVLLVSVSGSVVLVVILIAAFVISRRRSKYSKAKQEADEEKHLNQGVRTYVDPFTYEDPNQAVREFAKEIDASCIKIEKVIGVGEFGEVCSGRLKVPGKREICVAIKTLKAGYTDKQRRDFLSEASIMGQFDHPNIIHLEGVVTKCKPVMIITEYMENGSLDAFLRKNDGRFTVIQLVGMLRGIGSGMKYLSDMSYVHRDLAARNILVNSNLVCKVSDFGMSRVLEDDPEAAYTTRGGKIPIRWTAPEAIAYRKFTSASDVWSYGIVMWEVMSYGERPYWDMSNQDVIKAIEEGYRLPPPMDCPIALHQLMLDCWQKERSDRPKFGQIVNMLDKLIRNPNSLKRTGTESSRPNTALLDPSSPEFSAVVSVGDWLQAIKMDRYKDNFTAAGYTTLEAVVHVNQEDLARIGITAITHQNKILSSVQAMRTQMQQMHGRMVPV
For assay [13] the target is unchanged. Conditions: at 10 µM.
Assay [14] deals with Ephrin type-A receptor 5 (Homo sapiens) (UniProt P54756). Conditions: at 1 µM.
Sequence of Ephrin type-A receptor 5 (Homo sapiens) (P54756 whole entry): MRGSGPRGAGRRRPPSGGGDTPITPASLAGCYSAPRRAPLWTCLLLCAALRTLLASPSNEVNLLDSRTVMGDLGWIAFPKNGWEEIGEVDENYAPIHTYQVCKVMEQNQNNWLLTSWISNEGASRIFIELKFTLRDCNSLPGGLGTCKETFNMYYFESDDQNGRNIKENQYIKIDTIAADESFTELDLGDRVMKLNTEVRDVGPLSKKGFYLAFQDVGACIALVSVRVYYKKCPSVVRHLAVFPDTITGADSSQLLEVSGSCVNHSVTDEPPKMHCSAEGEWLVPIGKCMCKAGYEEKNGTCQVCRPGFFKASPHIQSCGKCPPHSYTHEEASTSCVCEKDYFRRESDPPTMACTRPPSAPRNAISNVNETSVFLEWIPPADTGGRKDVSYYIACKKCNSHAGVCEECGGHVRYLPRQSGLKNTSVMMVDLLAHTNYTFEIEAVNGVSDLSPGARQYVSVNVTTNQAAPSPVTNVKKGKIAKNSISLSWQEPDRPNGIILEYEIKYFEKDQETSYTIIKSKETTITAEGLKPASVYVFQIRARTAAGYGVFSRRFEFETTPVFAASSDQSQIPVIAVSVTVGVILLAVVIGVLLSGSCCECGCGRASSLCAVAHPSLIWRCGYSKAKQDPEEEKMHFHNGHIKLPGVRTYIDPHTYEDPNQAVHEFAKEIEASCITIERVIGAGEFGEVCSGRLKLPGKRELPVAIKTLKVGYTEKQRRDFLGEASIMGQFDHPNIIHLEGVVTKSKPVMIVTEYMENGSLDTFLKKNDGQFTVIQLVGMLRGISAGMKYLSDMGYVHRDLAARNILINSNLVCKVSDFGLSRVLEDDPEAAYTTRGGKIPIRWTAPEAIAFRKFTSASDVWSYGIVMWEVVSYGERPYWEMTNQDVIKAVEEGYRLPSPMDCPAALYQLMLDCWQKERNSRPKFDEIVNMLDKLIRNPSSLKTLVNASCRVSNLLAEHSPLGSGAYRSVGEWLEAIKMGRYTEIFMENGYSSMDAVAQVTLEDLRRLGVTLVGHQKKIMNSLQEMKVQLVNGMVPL
For assay [15] the target is unchanged. Conditions: at 10 µM.
Assay [16] deals with Ephrin type-A receptor 7 (Homo sapiens) (UniProt Q15375). As to conditions: at 1 µM.
Sequence of Ephrin type-A receptor 7 (Homo sapiens) (Q15375 28-998 limits assumed): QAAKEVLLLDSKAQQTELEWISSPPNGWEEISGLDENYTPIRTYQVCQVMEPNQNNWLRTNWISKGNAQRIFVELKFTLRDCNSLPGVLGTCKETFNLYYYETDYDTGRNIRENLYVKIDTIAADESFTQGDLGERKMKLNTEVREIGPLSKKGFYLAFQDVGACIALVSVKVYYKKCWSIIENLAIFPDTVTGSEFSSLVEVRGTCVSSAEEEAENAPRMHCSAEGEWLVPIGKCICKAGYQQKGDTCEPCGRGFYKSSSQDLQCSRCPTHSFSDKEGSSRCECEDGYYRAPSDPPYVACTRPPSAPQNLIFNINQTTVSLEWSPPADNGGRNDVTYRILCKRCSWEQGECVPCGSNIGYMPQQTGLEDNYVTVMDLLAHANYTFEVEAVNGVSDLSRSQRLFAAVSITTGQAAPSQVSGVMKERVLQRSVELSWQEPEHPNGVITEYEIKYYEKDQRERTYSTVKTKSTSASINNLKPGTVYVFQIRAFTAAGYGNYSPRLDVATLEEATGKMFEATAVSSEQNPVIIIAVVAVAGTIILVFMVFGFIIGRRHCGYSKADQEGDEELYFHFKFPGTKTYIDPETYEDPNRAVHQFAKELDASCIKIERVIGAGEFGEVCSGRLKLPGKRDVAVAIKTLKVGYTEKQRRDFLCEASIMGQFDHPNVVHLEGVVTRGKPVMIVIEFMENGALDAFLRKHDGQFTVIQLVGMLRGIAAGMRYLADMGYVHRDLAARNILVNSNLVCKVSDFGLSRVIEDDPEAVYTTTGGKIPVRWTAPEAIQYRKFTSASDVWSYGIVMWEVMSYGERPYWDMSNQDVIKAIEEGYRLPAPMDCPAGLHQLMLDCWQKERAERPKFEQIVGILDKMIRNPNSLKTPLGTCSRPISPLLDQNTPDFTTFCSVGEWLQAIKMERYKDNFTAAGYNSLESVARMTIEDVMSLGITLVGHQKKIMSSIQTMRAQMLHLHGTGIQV
Assay [17] shares this target. As to conditions: at 10 µM.
In assay [18] the target is T5, Ephrin type-A receptor 8 (Homo sapiens) (UniProt P29322).
T5 sequence (whole entry): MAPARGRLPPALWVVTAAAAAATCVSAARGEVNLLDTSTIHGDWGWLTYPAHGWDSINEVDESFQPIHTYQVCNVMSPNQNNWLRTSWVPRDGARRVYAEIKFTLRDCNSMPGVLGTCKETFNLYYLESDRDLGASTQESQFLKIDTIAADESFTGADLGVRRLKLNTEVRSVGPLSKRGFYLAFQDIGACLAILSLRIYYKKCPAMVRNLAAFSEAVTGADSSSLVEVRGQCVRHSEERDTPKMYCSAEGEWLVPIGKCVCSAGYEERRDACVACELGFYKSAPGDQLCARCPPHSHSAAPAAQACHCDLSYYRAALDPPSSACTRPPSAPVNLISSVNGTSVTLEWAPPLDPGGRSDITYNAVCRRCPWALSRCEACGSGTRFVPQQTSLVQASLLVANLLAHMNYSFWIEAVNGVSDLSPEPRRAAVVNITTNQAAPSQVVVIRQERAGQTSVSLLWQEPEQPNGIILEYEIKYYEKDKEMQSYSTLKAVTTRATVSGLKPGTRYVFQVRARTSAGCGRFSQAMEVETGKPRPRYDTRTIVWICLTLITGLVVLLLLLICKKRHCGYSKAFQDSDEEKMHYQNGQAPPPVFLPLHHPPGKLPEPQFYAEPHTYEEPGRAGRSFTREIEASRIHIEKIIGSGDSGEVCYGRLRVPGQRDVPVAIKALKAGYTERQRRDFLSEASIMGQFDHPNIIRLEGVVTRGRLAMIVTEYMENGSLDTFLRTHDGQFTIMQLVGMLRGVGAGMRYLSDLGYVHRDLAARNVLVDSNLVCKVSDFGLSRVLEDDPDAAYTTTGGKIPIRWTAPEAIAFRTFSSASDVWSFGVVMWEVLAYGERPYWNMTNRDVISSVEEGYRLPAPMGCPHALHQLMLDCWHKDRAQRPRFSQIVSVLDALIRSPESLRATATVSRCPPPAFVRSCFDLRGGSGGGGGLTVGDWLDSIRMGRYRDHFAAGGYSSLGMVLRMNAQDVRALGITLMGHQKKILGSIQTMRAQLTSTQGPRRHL
As to conditions: at 1 µM.

For assay [19], the target named is T5, Ephrin type-A receptor 8 (Homo sapiens). As to conditions: at 10 µM.
Assay [20] has as its target T6, Ephrin type-B receptor 1 (Homo sapiens) (UniProt P54762).
T6 sequence (whole entry): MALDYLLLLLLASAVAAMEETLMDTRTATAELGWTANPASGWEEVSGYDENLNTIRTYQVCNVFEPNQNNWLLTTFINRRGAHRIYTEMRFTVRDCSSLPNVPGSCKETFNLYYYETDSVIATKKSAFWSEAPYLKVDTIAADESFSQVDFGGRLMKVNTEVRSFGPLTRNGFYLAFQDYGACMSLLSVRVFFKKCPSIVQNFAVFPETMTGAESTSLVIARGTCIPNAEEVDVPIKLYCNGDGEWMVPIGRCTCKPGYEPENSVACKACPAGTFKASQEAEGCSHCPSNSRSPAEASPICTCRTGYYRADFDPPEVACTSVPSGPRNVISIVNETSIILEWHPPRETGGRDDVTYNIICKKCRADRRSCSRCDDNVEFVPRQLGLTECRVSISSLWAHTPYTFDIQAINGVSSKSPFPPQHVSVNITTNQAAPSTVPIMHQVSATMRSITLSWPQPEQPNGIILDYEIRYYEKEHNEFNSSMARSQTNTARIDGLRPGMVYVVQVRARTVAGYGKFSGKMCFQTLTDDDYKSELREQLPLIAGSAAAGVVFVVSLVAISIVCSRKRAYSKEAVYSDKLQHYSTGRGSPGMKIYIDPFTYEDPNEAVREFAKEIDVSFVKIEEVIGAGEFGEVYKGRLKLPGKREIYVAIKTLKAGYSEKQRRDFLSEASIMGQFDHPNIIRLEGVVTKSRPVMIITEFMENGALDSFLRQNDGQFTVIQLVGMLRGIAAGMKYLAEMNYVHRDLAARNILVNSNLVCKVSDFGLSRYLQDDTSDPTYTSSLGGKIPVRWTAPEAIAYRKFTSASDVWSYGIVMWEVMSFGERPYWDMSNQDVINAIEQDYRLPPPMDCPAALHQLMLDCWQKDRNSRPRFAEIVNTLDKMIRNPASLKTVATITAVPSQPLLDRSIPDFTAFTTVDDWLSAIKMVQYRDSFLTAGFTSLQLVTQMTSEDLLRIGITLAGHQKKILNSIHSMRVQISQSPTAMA
Conditions: at 1 µM.

Sequence of Ephrin type-A receptor 2 (Homo sapiens) (P29317 whole entry): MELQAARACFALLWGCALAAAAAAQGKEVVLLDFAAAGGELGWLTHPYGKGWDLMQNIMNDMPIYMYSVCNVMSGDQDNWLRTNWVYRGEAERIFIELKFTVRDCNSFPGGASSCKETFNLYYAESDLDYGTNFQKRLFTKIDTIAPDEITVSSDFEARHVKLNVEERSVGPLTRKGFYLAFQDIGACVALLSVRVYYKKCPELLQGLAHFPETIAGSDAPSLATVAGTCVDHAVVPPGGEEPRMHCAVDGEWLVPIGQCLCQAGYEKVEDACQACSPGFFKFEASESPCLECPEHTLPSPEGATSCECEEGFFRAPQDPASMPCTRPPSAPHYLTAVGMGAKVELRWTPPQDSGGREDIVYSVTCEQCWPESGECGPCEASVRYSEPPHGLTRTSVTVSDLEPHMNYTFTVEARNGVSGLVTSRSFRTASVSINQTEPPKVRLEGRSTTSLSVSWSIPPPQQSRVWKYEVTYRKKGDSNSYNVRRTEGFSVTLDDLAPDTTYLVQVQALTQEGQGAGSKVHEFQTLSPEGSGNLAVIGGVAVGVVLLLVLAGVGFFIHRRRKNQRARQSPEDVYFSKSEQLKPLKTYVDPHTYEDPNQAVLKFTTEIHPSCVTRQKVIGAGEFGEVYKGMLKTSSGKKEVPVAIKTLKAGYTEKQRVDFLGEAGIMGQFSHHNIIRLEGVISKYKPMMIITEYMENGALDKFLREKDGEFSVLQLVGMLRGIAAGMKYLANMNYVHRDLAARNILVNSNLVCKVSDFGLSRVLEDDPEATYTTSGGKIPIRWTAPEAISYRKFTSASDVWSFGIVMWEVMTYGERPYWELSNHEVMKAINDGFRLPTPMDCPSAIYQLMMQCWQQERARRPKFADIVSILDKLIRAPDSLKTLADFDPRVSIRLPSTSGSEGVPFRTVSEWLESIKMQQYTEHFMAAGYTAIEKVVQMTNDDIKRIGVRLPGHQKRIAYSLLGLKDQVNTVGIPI

As for `CCN(CC)CCCCN1c2ccccc2Oc2ccc(Cl)cc21`, the residual activity worked out at 138% in assay [1]; 105% in [2]; 103% in assay [3]; 124% in [4]; 127% in [5]; 102% in [6]. The residual activity came out at 124% in [7]; 108% in assay [8]; 109% in [9]; 113% in assay [10]; 97% in assay [11]; 116% in assay [12]. The residual activity in assay [13] came out at 100%; in [14] it was 108%; in [15] it was 113%; in assay [16] it was 105%; in assay [17], 103%; in assay [18] it was 98%. The residual activity was determined as 114% in [19] and 100% in assay [20].

With `CCOc1cc2ncnc(Nc3cccc(Br)c3)c2cc1OCC`, the residual activity in [1] was 60%; in assay [2], 92%; in assay [3] it was 58%; in assay [4] it was -5%; in assay [5], -4%; in assay [6], 32%. The residual activity came to 4% in [7]; 85% in assay [8]; 18% in assay [9]; 81% in assay [10]; 22% in assay [11]; 86% in assay [12]. For the same compound, the residual activity in assay [13] was found to be 31%; in [14] it was 50%; in assay [15], 9%; in assay [16] it was 48%; in [17], 7%; in assay [18] it was 54%. Moreover, the residual activity was found to be 20% in assay [19] and 48% in [20].
